{
  "source": "PubChem BioAssay (NCATS)",
  "note": "Inconclusive results are not listed. Activity calls are given as the source filed them. The call rests on the fitted dose curve; in most records, active means well fitted inhibition curve with a large enough effect; inconclusive means small, poorly fitted or top-dose-only effect; inactive means flat fitted curve, though single readings scatter.",
  "data": [
    {"tested_on": "CRL-7250", "assay": "qHTS assay to identify novel small-molecules to repurpose for Merkel cell carcinoma treatment (AID 1296009); further: nearly all actives have a fitted effect of over 60% in size", "details": "MCC and control cell lines, CellTiter-Glo viability, 72 h; series mostly up to 92 µM; activity change, negative = cytotoxicity: at the top concentration", "in_short": "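CellTiter-Glo luminescence after 72 hr compound exposure at 37 degree celsius gave cell viability. Libraries NPC and MIPE were run as 8- and 11-point dose responses; RLUs normalized to DMSO (negative) and no-cell (cytotoxicity) controls.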", "values": [
      {"smiles": "Cc1nc2cc(C(=O)NCc3ccccn3)nn2c(C)c1Cc1cccc(Cl)c1", "outcome": "inactive"},
      {"smiles": "C=C[C@H]1CN2CC[C@H]1C[C@@H]2C(O)c1ccnc2ccc(OC)cc12", "note": "(stereo not given in full)", "outcome": "inactive"},
      {"smiles": "CO[C@@H]1CC[C@H](OC[C@]2(COC(=O)c3ccc(C)[nH]3)[C@H](OC(C)=O)CC[C@@]3(C)[C@@H]4CC=C(C)[C@@H](C5=C(O)C(=O)OC5O)[C@]4(C)CC[C@@H]32)O[C@H]1C", "note": "(stereo not given in full)", "outcome": "inactive [at 17.4 µM]"},
      {"smiles": "C=C1C(O)CC2C(C(=O)O)=COC(O[C@@H]3O[C@H](COC(=O)c4ccc(O)cc4)[C@@H](O)[C@H](O)[C@H]3O)C12", "note": "(stereo not given in full)", "outcome": "inactive [at 17.4 µM]"},
      {"smiles": "Cc1ccc2c(c1)C=Cc1cc(C)ccc1C2c1cn(Cc2ccc(C(=O)Nc3nn[nH]n3)o2)c(=O)[nH]c1=S", "outcome": "inactive"},
      {"smiles": "CC1(C)CC=C(c2cnc3ccccc3c2)c2cc(C(=O)Nc3ccc(C(=O)O)cc3)ccc21", "outcome": "inactive"},
      {"smiles": "C=C1CC2C3(C)C(O)CC(=O)C(C)(C)C3C(OC(C)=O)C(OC(C)=O)C2(C)C2C(=O)OC(C)(C(=O)OC)C(=O)C12C", "note": "(stereo not given)", "outcome": "inactive [at 17.4 µM]"},
      {"smiles": "CC1(C)CC[C@]2(C(=O)O)CC[C@]3(C)C(=CCC4[C@@]5(C)C[C@@H](O)[C@H](O)[C@](C)(CO)C5CC[C@]43C)[C@@H]2[C@@H]1O", "note": "(stereo not given in full)", "outcome": "inactive [at 17.4 µM]"},
      {"smiles": "CC1=CC(=O)[C@]2(O[C@@H]3O[C@@H](C)[C@H](O)[C@@H](O)[C@H]3O)C=CO[C@@H](O[C@@H]3O[C@H](CO)[C@@H](O)[C@H](O)[C@H]3O)[C@H]12", "outcome": "inactive [at 17.4 µM]"},
      {"smiles": "O=C(CN1C(=O)C2(CCCC2)NCC1c1cc(F)cc(F)c1)Nc1ccc2c(c1)CC1(C2)C(=O)Nc2ncccc21", "note": "(stereo not given)", "outcome": "inactive"},
      {"smiles": "COC(=O)C(C)C1CCC2(C)C(=O)C=CC(C)(O)C2C1O", "note": "(stereo not given)", "outcome": "inactive"},
      {"smiles": "COc1ccc(-c2nc(-c3ccc(-c4cccc(Cl)c4)o3)[nH]c2-c2ccc(OC)cc2)cc1", "outcome": "inactive"},
      {"smiles": "CC(C)OC(=O)N1CCC(Oc2ncnc3c2cnn3-c2ccc(S(C)(=O)=O)cc2F)CC1", "outcome": "inactive"},
      {"smiles": "O=C(O)c1cc(-c2c(-c3ccccc3)nn3ccccc23)n[nH]c1=O", "outcome": "inactive"},
      {"smiles": "C/C=C/C=C/C(O)=C1/C(=O)[C@]2(C)C3/C(=C(O)/C=C/C=C/C)C(=O)C4(C)C1[C@]1(C)O[C@@]4(O)[C@@]3(C)O[C@@]12O", "outcome": "inactive [at 17.4 µM]"},
      {"smiles": "CC1=C(C)C(=O)OC(C(C)C2CCC3C4C5OC5C5(O)CC(OC6OC(CO)C(OC7OC(C)C(O)C(O)C7O)C(O)C6O)CC(O)C5(C)C4CCC23C)C1", "note": "(stereo not given)", "outcome": "inactive [at 17.4 µM]"},
      {"smiles": "C=C1[C@H]2[C@H](O[C@@H]3O[C@H](COC(=O)/C=C/c4cc(OC)c(O)c(OC)c4)[C@@H](O)[C@H](O)[C@H]3O)OC=C(C(=O)O)[C@H]2C[C@@H]1O", "outcome": "inactive [at 17.4 µM]"},
      {"smiles": "O=c1[nH]ccc2nc(-c3ccc(CN4CCC(c5nc(-c6ccccn6)n[nH]5)CC4)cc3)c(-c3ccccc3)cc12", "outcome": "inactive"},
      {"smiles": "CCc1nnc(NS(=O)(=O)c2ccc(NC(=S)NC(=O)/C=C/c3ccc(F)cc3)cc2)s1", "outcome": "inactive"},
      {"smiles": "COc1c(CCC(=O)O)cccc1O[C@@H]1O[C@H](CO)[C@@H](O)[C@H](O)[C@H]1O", "outcome": "inactive"},
      {"smiles": "CC(C)(C)OC(=O)c1ncn2c1C(C)(C)Nc1ccccc1-2", "outcome": "inactive"},
      {"smiles": "CC/C=C\\[C@H](O)[C@H](O)C1=C(C)C(=O)[C@]2(O1)C(=O)N[C@@](O)(C(=O)c1ccccc1)[C@@H]2O", "outcome": "inactive [at 17.4 µM]"},
      {"smiles": "C=C[C@H]1C(O[C@@H]2O[C@H](CO)[C@@H](O)[C@H](O)[C@H]2O)OC=C2C(=O)N3CCc4c([nH]c5ccccc45)C3CC21", "note": "(stereo not given in full)", "outcome": "inactive [at 17.4 µM]"},
      {"smiles": "CC[C@H]1OC(=O)[C@H](C)[C@@H](OC2C[C@@](C)(OC)[C@@H](O)[C@H](C)O2)[C@H](C)[C@@H](OC2O[C@H](C)C[C@H](NC)[C@H]2O)[C@](C)(O)C[C@@H](C)CN(C)[C@H](C)[C@@H](O)[C@]1(C)O", "note": "(stereo not given in full)", "outcome": "inactive"},
      {"smiles": "O=C(Nc1ccc(-c2ccc(Cl)c(Cl)c2)cc1)C1=C(O)c2ccccc2S(=O)(=O)N1", "outcome": "inactive"},
      {"smiles": "CC1=CC(=O)C(=C(C)C)CC2C(C)(O)CCC12O", "note": "(stereo not given)", "outcome": "inactive"},
      {"smiles": "O=C(Nc1ccccc1)N1CCN(Cc2ccc3ccccc3n2)CC1", "outcome": "inactive"},
      {"smiles": "CC(=O)C1CCC(=O)N1Cc1ccccc1", "note": "(stereo not given)", "outcome": "inactive"},
      {"smiles": "C=C(C(=O)O)C1CC(O)C2(C)CCCC(C)(O)C2C1", "note": "(stereo not given)", "outcome": "inactive"},
      {"smiles": "O=C(/C=C/c1ccc(O)cc1)OC[C@H]1O[C@H](O[C@@]2(CO)O[C@@H](CO)[C@H](O)[C@H]2O)[C@H](O)[C@@H](O)[C@@H]1O", "outcome": "inactive [at 17.4 µM]"}
    ]}
  ]
}
